# Tg IFNy HTS – blocks Toxoplasma gondii growth in the presence of IFN-gamma; Toxoplasma gondii growth in IFN-gamma-treated host cells; hits give low values; activity change, negative = inhibition, % (test concentration not listed); 69,000 tested, 3.8% active; AID 1259416; in the data active = activity change below about -70%, passing the limit was not always enough;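 also: host cells are HeLa cells infected with Toxoplasma gondii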
# Active calls of the source: *; i = inactive. Shown is part of a subset that was picked to be rich in hits.
SMILES,Tg IFNy HTS
CC(C)(C(=O)NCC(F)(F)C(F)(F)F)C(=O)N[C@@H]1C(=O)Nc2ccccc2-c2ccccc21,-89.0*
CCOCC1CN(Cc2ccc(OC)cc2)Cc2nn(CC3CC3)cc21 (centres undefined),4.5
COc1ccc(C2(C(=O)N3CCCC(O)(CO)C3)CC2)cc1 (centres undefined),4.3
COc1cccc(-c2nc(Cc3nc(-c4ccccc4)oc3C)no2)c1,53.3
C[C@H]1CN([C@@H](C)CO)C(=O)CCCn2nncc2CO[C@@H]1CN(C)C(=O)Nc1ccccc1C(F)(F)F,-95.7*
O=C(Nc1cccc(N2CCC(NCCc3ccccc3C(F)(F)F)CC2)c1)c1ccncc1,5.1
Cc1cccc(NC(=O)N2CCc3nc(-c4ccccc4)sc3C2)c1,-6.4
O=C1CCc2cc(NC(=O)c3cncc(Br)c3)ccc2N1,-3.7
c1cnc(NCc2cncc3c2CCN(Cc2ccco2)C3)nc1,-61.6
C[C@@H]1CN([C@@H](C)CO)S(=O)(=O)c2ccc(C#CC3(O)CCCC3)cc2O[C@@H]1CN(C)C(=O)Nc1cccc(F)c1,-103.5*
Cc1ccc(S(=O)(=O)N2CCC(C(=O)NCCc3csc(-c4ccccc4)n3)CC2)cc1C,-15.0
CCNC(=O)c1nc(Nc2ccc(C)cc2)c2ccccc2n1,-26.3
CC(C)n1cnc2c(N3CCCC3)nc(C3CCN(Cc4ccco4)CC3)cc21,-32.0
CC(C)COC1CC2(CCN(Cc3nccn3C)CC2)C1,-9.8
CCS(=O)(=O)N1CCN(c2ccc(Nc3ncc(C(N)=O)c(NC4CC4)n3)cc2)CC1,-65.0
CC(C)c1ccc(C(NC(=O)CCc2ccccc2)c2ccc3cccnc3c2O)cc1 (centres undefined),-102.0*
O=C(CCCNS(=O)(=O)c1cccs1)N1CCC(c2cc3ncccc3cn2)CC1,-17.9
O=C(Cn1ncc2c(N3CCN(c4ccccn4)CC3)ncnc21)NCc1ccc(F)cc1,-99.9*
COc1cccc(-c2nc(Cn3ccn4nc(-c5ccc(C)cc5)cc4c3=O)c(C)o2)c1OC,-16.6
O=C1CCOC[C@]2(CN(C(=O)c3cccnc3)C[C@H]2c2ccccc2)N1,31.5
CCOc1cccc(C2c3[nH]c4ccccc4c3CCN2C(=O)c2cccc(N(C)C)c2)c1 (centres undefined),407.7
COc1ccccc1Cc1cc(C2CCNCC2)nc(C)n1,23.2
COc1ccc(NC(=O)N(C)C[C@@H]2OCc3cnnn3CCCC(=O)N([C@H](C)CO)C[C@@H]2C)c(OC)c1,i
COc1cccc(-c2ccc(OC)c(OC)c2OC)n1,6.0
CCc1ncc(C(=O)N2CC[C@@H](c3ccc4ccccc4c3)[C@H](O)C2)cn1,15.0
SMILES,Tg IFNy HTS
CC(C(=O)N1CCC(C(O)(c2ccccc2)c2ccccc2)CC1)n1ccnc1 (centres undefined),-11.3
Cc1cc(=O)oc2cc(OCCO)ccc12,3.1
C=CCOCc1nnc2n1CCN(Cc1cnn(C)c1)C2,-5.4
O=C(NCc1ccc(Cl)cc1)c1c(O)c2cccnc2n(-c2cccc(F)c2)c1=O,138.7
CNc1cc(-c2ccc(CN)cn2)c2cc[nH]c2n1,1.5
CC[C@H]1N(CCOCc2ccccc2)CCC[C@@]12CCC(=O)N2,-24.8
CC(=O)N1CCC2(CCOCC2NC(=O)c2ccccc2)CC1 (centres undefined),-93.3*
Cn1nc(CNc2ncccn2)c2c1CNCC2,2.1
O=C(Cc1cccc(F)c1)N1CCC2(CC1)COCCN(c1ncccn1)C2,181.1
CC(C)c1csc(CN2CCC(CNS(C)(=O)=O)C2)n1 (centres undefined),0.3
CCOC(=O)c1nc(Nc2cccc(SC)c2)c2ccccc2n1,22.4
CCCOc1ccc(CNC(=O)c2nnn(Cc3nc(-c4ccc(C)cc4)oc3C)c2C)cc1,-21.4
O=C(NCCc1csc(-c2cccc(F)c2)n1)c1ccccc1F,-21.6
Cc1cc(-c2cc(NC3CCNCC3)nc3[nH]ccc23)c(=O)[nH]c1C,-85.0*
Cc1ccc(C(=O)Nc2ccc(-n3nc(C(F)(F)F)cc3-c3cccs3)cc2)cc1,68.7
CC1=C(C(=O)N(Cc2ccsc2)C2CC2)C(c2nc[nH]c2C)NC(=O)N1 (centres undefined),-18.0
CCCCCS(=O)(=O)CCCCCCCCCCn1c(-c2ccc(O)cc2)c(C)c2cc(O)ccc21,-78.7*
Cn1c(=O)c(-c2nc(-c3ccccc3Cl)no2)c(O)c2cc(F)ccc21,-20.4
c1ccc(-c2nnc(-c3ccccn3)nc2-c2ccccc2)cc1,-102.6*
CN1CCC2(CC1)COc1ccccc1S(=O)(=O)N(CC1CC1)C2,57.6
c1ccc(C2CCCN(c3ncnc4c3CCNC4)CC2)cc1 (centres undefined),-79.0*
CCn1c(CC2CCNCC2)nn(Cc2cc(-c3ccccn3)no2)c1=O,2.6
CC(=O)Nc1ccc(S(=O)(=O)N2CCC(n3cnc4cccnc43)CC2)cc1,-95.5*
COc1cccc(C(NS(=O)(=O)c2cc(C)c(C)cc2OC)c2nccn2C)c1 (centres undefined),-48.2
CO[C@H]1CN(Cc2cccc3c(C)c(C)[nH]c23)CC[C@H]1N,-2.7
SMILES,Tg IFNy HTS
Cc1cccc(Nc2nc(C(=O)NCc3ccc(C)o3)nc3ccccc23)c1,-51.0
Cc1cc(C)nc(N2CCC(c3cc(C(=O)Nc4nccs4)c4ccccc4n3)C2)n1 (centres undefined),-7.3
CN(Cc1ncc[nH]1)C(=O)COc1ccc2c(c1)OCO2,-4.9
O=C(CC1CC1)N1CC[C@@H](O)[C@@H]1Cc1ccncc1,11.5
CC(C)c1nc2ccc(Br)cn2c1NC1CCCCC1,36.3
CC(C)C(C)NC(=O)c1ncn2c(C3CCN(C(=O)C4CCCC4)CC3)ccnc12 (centres undefined),-33.5
COC(=O)C1=C(C)NC(C)=C(C(=O)OCCN(C)Cc2ccccc2)C1c1cccc([N+](=O)[O-])c1 (centres undefined),16.4
COc1cccc(CNC(=O)c2nc(Nc3ccc(F)cc3)c3ccccc3n2)c1,21.6
Cn1c(=O)cc(Oc2cccnc2)c2cc(NC(=O)c3cccc(F)c3)ccc21,-14.3
Cc1cc(C)c2c(=O)n(Cc3nc(-c4ccccc4Cl)oc3C)c(=O)n(-c3ccccc3)c2n1,2.1
Clc1ccc(C(c2nnnn2C2CCCC2)N(Cc2ccco2)CC2CCCO2)cc1 (centres undefined),86.6
Cc1noc(C)c1NC(=O)c1ccc(CN2CCc3ccccc3C2)cc1,-7.2
COc1cccc2c1C(=O)c1c(O)c3c(c(O)c1C2=O)C[C@@](O)(C(=O)CO)C[C@@H]3OC1C[C@H](N)[C@H](O)[C@H](C)O1 (some centres undefined),-89.6*
C=CCN(Cc1ccccc1)C(=O)C1(C(N)=O)CC1,90.8
COc1cc2c(cc1-c1nccn1Cc1cc(C(C)C)no1)CCC2,3.0
O=c1[nH]c(NC2CCN(Cc3nnnn3Cc3ccccc3)CC2)nc2c1CCCC2,-15.7
O=C(NCc1c(Cl)cccc1Sc1ccc(Cl)cc1)c1ccc(Cl)cc1,-102.0*
CCN(Cc1cnc(C)nc1)c1cccc(OCCN2CCOCC2)c1,55.8
CCc1ccc(Cn2cnc(-c3ccccc3)c2-c2cnc(OC)nc2)nc1,1.2
Cc1occc1-c1nnc(SCC(=O)Nc2c(C)n(C)n(-c3ccccc3)c2=O)o1,6.4
O=S1(=O)c2ccccc2OCC2(CCN(Cc3ccccc3)CC2)CN1CC1CC1,-34.6
c1ccc(CNc2cc(-c3nccc4occc34)c3cc[nH]c3n2)nc1,12.3
